The record followed here is PubChem BioAssay (NCI).

This is part of a sample that, as a whole, favours compounds with a hit. Of some 83,000 tested, about 20% had one in any assay.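 Plates (96-well) were seeded with cells, treated with compound at one concentration, and incubated for 48 hours before percent growth was determined.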 Active and inactive are the calls of the source. Rule for the calls: active = growth percent below 10; inactive = the rest.

The first assay concerns U251 CNS. The assay is described as follows: NCI-60 one-dose screen, 48 h (100 = growth as untreated, 0 = no growth, -100 = all killed). As to conditions: 10 µM unless noted.
In the case of `Cc1cc2c(-c3nc4ccccc4n3C)c(O)c(O)cc2c(O)c1-c1c(C)cc2c(-c3nc4ccccc4n3C)c(O)c(O)cc2c1O`, the growth was 13.5% (inactive).

`COc1ccc2sc(-n3nc4nc5n(c(=O)c4c3N)-c3ccccc3Sc3ccccc3-5)nc2c1`: the growth was 82.2% (inactive).

As for `CC(=O)Nc1ccc(C(=O)/C=C/c2ccc(N(C)C)cc2)cc1`, the growth is 93.9% (inactive).

For `CCCC(=O)NNc1[nH]c(-c2ccc(OC)cc2)cc1C(=O)OCC`, the growth was 104% (inactive).

In the case of `O=C(/C(Br)=C/c1ccccc1)c1ccccc1`, the growth was 5.38% (active).

For the compound `C/C=C(/C)C(=O)OC1C=C(CO)C(=O)C(OC(=O)C(C)(O)C(C)Cl)C1C(C)C` (stereo not given), the growth was -50% (active).

With `CC([C@H]1CC=C2C3CCC4=C[C@@H](N(C)C)CC[C@]4(C)C3CC[C@@]21C)N(C)C` (stereo not given in full), the growth is 31.5% (inactive).

Turning to `COc1ccc(/C=C2\SC(=O)N(Cc3cc(=O)oc4ccc(OC)cc34)C2=O)cc1`, the growth was 98.9% (inactive).

Consider `CCCCCCCCCCCCCCCC[n+]1cccc(C#N)c1`, for which the growth is 29.7% (inactive).

For the compound `COc1ccc2cnc(N)c(C#Cc3cc(C(=O)Nc4ccc(CN5CCN(C)CC5)c(C(F)(F)F)c4)cnc3C)c2c1`, the growth is 17.2% (inactive).

On to `CCCCCc1ccnc(CC(=O)c2ccc(OC)cc2)c1`, for which the growth was 88.7% (inactive).

For `CCCCCCCCCCCCCCCCCC1=NCCN1CS(=O)(=O)O`, the growth was 64.5% (inactive).

On to `COc1ccc(OC)c(Cn2cc3c(c2)-c2oncc2CC3)c1`, for which the growth is 37.8% (inactive).

For the compound `CC1Cc2cc(F)ccc2-n2cccc21` (stereo not given), the growth is 102% (inactive).

As for `CC/C(=N\Nc1nc2ccccc2n1C)c1ccccn1`, the growth is 10.4% (inactive).

In the case of `O=C(CN1C(=O)NC(c2ccccc2)(c2ccccc2)C1=O)c1ccc(N2CCCC2)cc1`, the growth was 76.6% (inactive).

Regarding `COc1ccc(-c2nc(N)n(C(=S)Nc3ccccc3)n2)cc1`, the growth was 103% (inactive).

Take `Cc1sc(NC(=O)c2ccc(C(C)(C)C)cc2)c(C(=O)O)c1C`: the growth is 17% (inactive).

In the case of `C#CCCCCCCC[C@@H]1OC(=O)[C@H]([C@@H](C)CC)NC(=O)[C@H]([C@@H](C)CC)NC(=O)CC(=O)[C@@H]1C`, the growth was 103% (inactive).

Turning to `CCOC1=C(Cl)C(=O)C(OCC)=C(Cl)C1=O`, the growth is 104% (inactive).

For the compound `Cc1ccc(CC(=O)O)c(C)c1`, the growth was 99.3% (inactive).

On to `O=C1C(=O)c2ccccc2C(O)=C1CCCc1ccc(Oc2ccccc2)cc1`, for which the growth is 36.1% (inactive).

As to `CCOc1ccc2nc3ccc(Cl)cc3nc2c1`, the growth is 96.4% (inactive).

Regarding `CC[n+]1c(C)ccc2cc(C)ccc21`, the growth is 93.5% (inactive).

With `COC(=O)/C(Br)=C/c1c[nH]c2ccc(Br)cc12`, the growth was 68.5% (inactive).

With `CC(=O)c1ccc2c(c1)c1ccccc1n2C`, the growth is 94.8% (inactive).

As to `Cc1ccc([C@@H]2C[C@H](O)Cc3ccccc3N2)s1`, the growth was 99.6% (inactive).

Consider `COC(=O)/C=C/c1cc(O)c2oc(-c3ccc(O)c(O)c3)c(C(=O)OC)c2c1`, for which the growth is 18.1% (inactive).

Take `CCc1c(C)c2ccc(OCC(=O)N=Nc3c(O)[nH]c4ccccc34)c(C)c2oc1=O`: the growth is -70.8% (active).

In the case of `CC1=C(C)C[C@]2(C(=O)O[C@H]3CCCC[C@@H]32)[S@](=O)C1`, the growth was 98.8% (inactive).

Turning to `CCOC(=O)C1=NN(c2ccccc2)C2=NC(=O)/C(=C\c3cn(-c4ccccc4)nc3-c3cc4ccccc4o3)C(=O)N12`, the growth was 99.4% (inactive).

Turning to `COc1cc2c(/C=C3\C(=O)Nc4ccc(Br)cc43)c(Cl)n(C)c2cc1C`, the growth was 10.2% (inactive).

Regarding `COc1cc2c(cc1OC)C(Cc1cc(OC)c(OC)cc1[N+](=O)[O-])=NCC2`, the growth is 77.4% (inactive).

As for `COc1ccc(-c2nc(SCC(C)C)nc(Nc3ccc([N+](=O)[O-])cc3)c2C#N)cc1`, the growth was 80.9% (inactive).

As to `O=C(/C=C/c1c[nH]c2ccccc12)c1cc2ccccc2o1`, the growth is 98.2% (inactive).

In the case of `O=C(CBr)OCc1ccc([N+](=O)[O-])o1`, the growth was 92.1% (inactive).

As to `C/C=C(/C)C(=O)OC1C=C(CO)C(=O)C(OC(=O)C2(C)OC2C)C1C(C)C` (stereo not given), the growth was -23.1% (active).

Consider `O=C(Nc1ccc(Cl)c(Cl)c1)O/N=C\c1c(Cl)ccc([N+](=O)[O-])c1Cl`, for which the growth is 3.06% (active).

For `Oc1ccc(CN(Cc2ccc(C(F)(F)F)cc2)Cc2ccc(O)c3ncccc23)c2cccnc12`, the growth is 1.77% (active).

`COc1cc(-c2nc(/C=C3/C(=O)Nc4ccccc43)c3ccccn23)cc(OC)c1OC`: the growth is 91.6% (inactive).

A further assay relates to PC-3 prostate. The assay is described as above. To be noted: 10 µM unless noted.
As to `Cc1cc2c(-c3nc4ccccc4n3C)c(O)c(O)cc2c(O)c1-c1c(C)cc2c(-c3nc4ccccc4n3C)c(O)c(O)cc2c1O`, the growth is 27.3% (inactive).

As for `COc1ccc2sc(-n3nc4nc5n(c(=O)c4c3N)-c3ccccc3Sc3ccccc3-5)nc2c1`, the growth was 48.7% (inactive).

As for `CC(=O)Nc1ccc(C(=O)/C=C/c2ccc(N(C)C)cc2)cc1`, the growth was 94.6% (inactive).

Turning to `CCCC(=O)NNc1[nH]c(-c2ccc(OC)cc2)cc1C(=O)OCC`, the growth was 106% (inactive).

`O=C(/C(Br)=C/c1ccccc1)c1ccccc1`: the growth was 87.8% (inactive).

In the case of `C/C=C(/C)C(=O)OC1C=C(CO)C(=O)C(OC(=O)C(C)(O)C(C)Cl)C1C(C)C` (stereo not given), the growth was -24.8% (active).

Regarding `CC([C@H]1CC=C2C3CCC4=C[C@@H](N(C)C)CC[C@]4(C)C3CC[C@@]21C)N(C)C` (stereo not given in full), the growth is 42.3% (inactive).

On to `COc1ccc(/C=C2\SC(=O)N(Cc3cc(=O)oc4ccc(OC)cc34)C2=O)cc1`, for which the growth was 93.1% (inactive).

Take `CCCCCCCCCCCCCCCC[n+]1cccc(C#N)c1`: the growth is 25.1% (inactive).

Take `COc1ccc2cnc(N)c(C#Cc3cc(C(=O)Nc4ccc(CN5CCN(C)CC5)c(C(F)(F)F)c4)cnc3C)c2c1`: the growth is 16% (inactive).

For `CCCCCc1ccnc(CC(=O)c2ccc(OC)cc2)c1`, the growth was 76.1% (inactive).

On to `CCCCCCCCCCCCCCCCCC1=NCCN1CS(=O)(=O)O`, for which the growth is 39% (inactive).

Take `COc1ccc(OC)c(Cn2cc3c(c2)-c2oncc2CC3)c1`: the growth was 45.5% (inactive).

`CC1Cc2cc(F)ccc2-n2cccc21` (stereo not given): the growth was 98.2% (inactive).

Regarding `CC/C(=N\Nc1nc2ccccc2n1C)c1ccccn1`, the growth is 26.5% (inactive).

With `O=C(CN1C(=O)NC(c2ccccc2)(c2ccccc2)C1=O)c1ccc(N2CCCC2)cc1`, the growth is 71.8% (inactive).

Regarding `COc1ccc(-c2nc(N)n(C(=S)Nc3ccccc3)n2)cc1`, the growth was 92.3% (inactive).

On to `Cc1sc(NC(=O)c2ccc(C(C)(C)C)cc2)c(C(=O)O)c1C`, for which the growth was 53.7% (inactive).

As to `C#CCCCCCCC[C@@H]1OC(=O)[C@H]([C@@H](C)CC)NC(=O)[C@H]([C@@H](C)CC)NC(=O)CC(=O)[C@@H]1C`, the growth was 85.9% (inactive).

With `CCOC1=C(Cl)C(=O)C(OCC)=C(Cl)C1=O`, the growth was 104% (inactive).

In the case of `Cc1ccc(CC(=O)O)c(C)c1`, the growth was 98.3% (inactive).

Turning to `O=C1C(=O)c2ccccc2C(O)=C1CCCc1ccc(Oc2ccccc2)cc1`, the growth was 37.5% (inactive).

Take `CCOc1ccc2nc3ccc(Cl)cc3nc2c1`: the growth was 99.9% (inactive).

On to `CC[n+]1c(C)ccc2cc(C)ccc21`, for which the growth was 104% (inactive).

With `COC(=O)/C(Br)=C/c1c[nH]c2ccc(Br)cc12`, the growth was 70.8% (inactive).

On to `CC(=O)c1ccc2c(c1)c1ccccc1n2C`, for which the growth is 89.2% (inactive).

Consider `Cc1ccc([C@@H]2C[C@H](O)Cc3ccccc3N2)s1`, for which the growth is 92% (inactive).

As for `COC(=O)/C=C/c1cc(O)c2oc(-c3ccc(O)c(O)c3)c(C(=O)OC)c2c1`, the growth was 11.4% (inactive).

As to `CCc1c(C)c2ccc(OCC(=O)N=Nc3c(O)[nH]c4ccccc34)c(C)c2oc1=O`, the growth is -9.58% (active).

On to `CC1=C(C)C[C@]2(C(=O)O[C@H]3CCCC[C@@H]32)[S@](=O)C1`, for which the growth is 110% (inactive).

As to `CCOC(=O)C1=NN(c2ccccc2)C2=NC(=O)/C(=C\c3cn(-c4ccccc4)nc3-c3cc4ccccc4o3)C(=O)N12`, the growth is 88.2% (inactive).

On to `COc1cc2c(/C=C3\C(=O)Nc4ccc(Br)cc43)c(Cl)n(C)c2cc1C`, for which the growth was 11.8% (inactive).

Consider `COc1cc2c(cc1OC)C(Cc1cc(OC)c(OC)cc1[N+](=O)[O-])=NCC2`, for which the growth was 69.2% (inactive).

Take `COc1ccc(-c2nc(SCC(C)C)nc(Nc3ccc([N+](=O)[O-])cc3)c2C#N)cc1`: the growth is 92.6% (inactive).

For `O=C(/C=C/c1c[nH]c2ccccc12)c1cc2ccccc2o1`, the growth was 75.6% (inactive).

Consider `O=C(CBr)OCc1ccc([N+](=O)[O-])o1`, for which the growth is 76.2% (inactive).

For `C/C=C(/C)C(=O)OC1C=C(CO)C(=O)C(OC(=O)C2(C)OC2C)C1C(C)C` (stereo not given), the growth was -7.66% (active).

With `O=C(Nc1ccc(Cl)c(Cl)c1)O/N=C\c1c(Cl)ccc([N+](=O)[O-])c1Cl`, the growth was -8.42% (active).

As for `Oc1ccc(CN(Cc2ccc(C(F)(F)F)cc2)Cc2ccc(O)c3ncccc23)c2cccnc12`, the growth was 12.9% (inactive).

As for `COc1cc(-c2nc(/C=C3/C(=O)Nc4ccccc43)c3ccccn23)cc(OC)c1OC`, the growth is 57.8% (inactive).
